Data taken from the supplement of paper PMC6135742.
Values joined by “and” are separate entries in the source; they are usually repeats but may differ in a detail not shown here. Equal values may be shown once. Where a name gives a salt, the structure may show the parent alone. ± gives the standard deviation of the averaged measurements. Whole data set: some 2,600 compounds, median “total cell number (DAPI+ nuclei) relative to DMSO vehicle control” near -1.4, cut for the lowest 2% near -23. What follows is part of a selection rich in the lowest values, with near analogues and random picks from the rest.

Test system: jimpy (Plp1 jimpy) mouse iPSC-derived oligodendrocyte progenitor cells
Test: total cell number (DAPI+ nuclei) relative to DMSO vehicle control (SDs above negative control mean); higher = more surviving cells
Details: 10 µM; 3 days

Row | Structure (SMILES) | total cell number
1 | COC1=CC(c2cc3ccccc3[nH]2)=N/C1=C\c1[nH]c(C)cc1C [Obatoclax Mesylate (GX15-070)] | -27.6
2 | Cc1cc(C)c(/C=C2\C(=O)Nc3ccccc32)[nH]1 [Semaxanib (SU5416)] | -1.49
3 | Cc1cc(C)c(/C=C2\C(=O)Nc3ccccc32)[nH]1 | -3.96
4 | C[C@H](NC(=O)Cc1cc(F)cc(F)c1)C(=O)N[C@@H]1C(=O)N(C)c2ccccc2-c2ccccc21 | -6.63
5 | NS(=O)(=O)c1nn2cc(-c3ccccc3)nc2s1 | -5.78
6 | CCCCCCCC/C=C\CCCCCCCC(=O)NCc1ccc(O)c(OC)c1 [Olvanil] | -4.4
7 | Cc1cc(Nc2cc(N3CCN(C)CC3)nc(Sc3ccc(NC(=O)C4CC4)cc3)n2)n[nH]1 [VX-680 (Tozasertib, MK-0457)] | -24
8 | Cc1cc(Nc2cc(N3CCN(C)CC3)nc(/C=C/c3ccccc3)n2)n[nH]1 | -26.3
9 | O=C(Nc1ccc2[nH]ncc2c1)C1CCC1 [Rhodblock 6] | -2.58
10 | C[C@@H](N)[C@H]1CC[C@H](C(=O)Nc2ccncc2)CC1 | -1.42 and -2.14
11 | Fc1ccc(C(OCCCc2cnc[nH]2)c2ccc(F)cc2)cc1 | -1.91
12 | CC(C)NCC(O)c1ccc(NS(C)(=O)=O)cc1 (racemic) [(±)-Sotalol hydrochloride] | -1.64
13 | COCCNC(=O)COc1ccc(OCCNC[C@H](O)COc2ccccc2)cc1 [ZD 7114 hydrochloride] | -0.987
14 | CCCC(=O)O[C@]1(C(=O)COC(C)=O)CC[C@H]2[C@@H]3C[C@H](F)C4=CC(=O)C=C[C@]4(C)[C@@]3(F)[C@@H](O)C[C@@]21C [Difluprednate] | 4.34
15 | COc1cc(N2CCN(C)CC2)ccc1Nc1nccc(-c2cn(C)c3cnccc23)n1 | -15.9
16 | O=C(O)Cc1ccc(O)c(O)c1 [3,4-Dihydroxyphenylacetic acid] | -1.97
17 | Nc1nc(Cl)nc2c1ncn2[C@@H]1O[C@H](CO)[C@@H](O)[C@@H]1F [Clofarabine] | -21.2
18 | Nc1nc(Cl)nc2c1ncn2[C@@H]1O[C@H](CO)[C@@H](O)[C@H]1O [2-Chloroadenosine] | -3.18
19 | Nc1nc(Cl)nc2c1ncn2[C@H]1C[C@H](O)[C@@H](CO)O1 [Cladribine] | -22.8
20 | c1cnc2cc3c(cc2n1)[C@@H]1CNC[C@H]3C1 [Varenicline tartrate] | -2.7
21 | c1cnc2cc3c(cc2n1)[C@@H]1CNC[C@H]3C1 [Varenicline Tartrate] | 1.55

Row | Structure (SMILES) | total cell number
22 | O=C(O)C1(C(=O)O)CCC1.[NH2-].[NH2-].[Pt+2] [Carboplatin] | -4.56 ± 1.4
23 | CSc1nc(N)c2ncn([C@@H]3O[C@H](COP(=O)(O)OP(=O)(O)OP(=O)(O)O)[C@H](O)C3O)c2n1 (some centres not stated) [2-Methylthioadenosine triphosphate tetrasodium] | 1.81
24 | Nc1ncnc2c1c(-c1ccc(Oc3ccccc3)cc1)cn2C1CCCC1 | -5.56
25 | C=CC(=O)N1CCC[C@@H](n2nc(-c3ccc(Oc4ccccc4)cc3)c3c(N)ncnc32)C1 | -8.95
26 | Nc1ncnc2c1c(-c1cccc(OCc3ccccc3)c1)cn2C1CC(CN2CCCC2)C1 (configuration not stated) | -25.8
27 | O=C(Nc1ccccc1C(=O)NC1CCCCNC1=O)c1cc2ccccc2s1 (configuration not stated) | -0.315
28 | COC(=O)N[C@H](C(=O)N1CCC[C@H]1c1ncc(-c2ccc(-c3ccc(-c4cnc([C@@H]5CCCN5C(=O)[C@@H](NC(=O)OC)C(C)C)[nH]4)cc3)cc2)[nH]1)C(C)C | -5.73
29 | COc1cccc2c1[C@@H]1CN(CCCCn3c(=O)[nH]c4c(sc5ncc(-c6ccccc6)nc54)c3=O)C[C@@H]1CO2 [Fiduxosin hydrochloride] | -6.17
30 | Cc1nc(C(=O)NCC(=O)O)c(O)c2ccc(Oc3ccccc3)cc12 | 3.22
31 | C[C@@H](Oc1cc(-n2cnc3ccc(CN4CCN(C)CC4)cc32)sc1C(N)=O)c1ccccc1C(F)(F)F | -14.7
32 | CC(C)c1cc(C(=O)N2Cc3ccc(CN4CCN(C)CC4)cc3C2)c(O)cc1O | -25.7
33 | Nc1ncnc2c1ncn2[C@@H]1O[C@H](COP(=O)(O)OP(=O)(O)OP(=O)(O)OP(=O)(O)OC[C@@H]2O[C@H](n3cnc4c(N)ncnc43)C(O)[C@@H]2O)[C@H](O)C1O (some centres not stated) [P1,P4-Di(adenosine-5')tetraphosphate triammonium] | -0.947
34 | Nc1c(S(=O)(=O)O)cc(Nc2ccc(Nc3nc(Cl)nc(Nc4cccc(S(=O)(=O)O)c4)n3)c(S(=O)(=O)O)c2)c2c1C(=O)c1ccccc1C2=O [Reactive Blue 2] | -0.98
35 | C[C@@H]1O[C@@H](O[C@H]2[C@H](Oc3cc(O)c(C(=O)CCc4ccc(O)cc4)c(O)c3)O[C@H](CO)[C@@H](O)[C@@H]2O)[C@H](O)[C@H](O)[C@H]1O [Naringin Dihydrochalcone] | -0.984
36 | Cc1nc2c([nH]1)c(=O)n(C)c(=O)n2Cc1ccco1 [Furafylline] | -0.322
37 | O=C(Nc1cccc(Nc2ncc(Br)c(NCCc3cnc[nH]3)n2)c1)N1CCCC1 | -24.3
38 | Cc1cnc(Nc2ccc(OCCN3CCCC3)cc2)nc1Nc1cccc(S(=O)(=O)NC(C)(C)C)c1 | -12.3
39 | O=C(NCCCNc1nc(Nc2cccc(NC(=O)N3CCCC3)c2)ncc1I)c1cccs1 | -23.5
40 | C=CC(=O)Nc1cccc(Nc2nc(Nc3ccc(OCCOC)cc3)ncc2F)c1 | -15.3
41 | NC[C@@H]1O[C@H](c2ccccc2)Cc2c1ccc(O)c2O | -2.54
42 | CCCCCCCCCCCCc1ccc(S(=O)(=O)Nc2nncs2)cc1 | 1.21
